Source: PubChem BioAssay
Activity calls are given as the source filed them.

Key:
[1] = test system: Plasmodium falciparum Sir2 (PF13_0152, Sir2A); experiment: pfSir2 binders on small-molecule microarrays, primary screen, biochemical, small-molecule microarray, 635 nm fluorescence (AID 1098); conditions: small-molecule microarray binding, fluorescence 635 nm; higher = more signal;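 note: score merges spot fluorescence intensity with its signal-to-noise ratio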
[2] = small-molecule microarray binders of probe aDKK1, primary screen, biochemical, biotinylated probe, 635/667 nm fluorescence (AID 1099); conditions: higher = more signal;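 note: score merges 667nm spot fluorescence with signal to noise across triplicate slides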
[3] = small-molecule microarray binders of probe aCHRDL2, primary screen, biochemical, biotinylated probe, 635/667 nm fluorescence (AID 1100); conditions: higher = more signal
[4] = splicing luciferase reporter signal modulators, primary screen, spliceosome inhibition project, cell-based, HEK293, splice +/- reporter (AID 1101); conditions: luminescence, 24 h, higher = more signal, called active from +8 up or from −8 down;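 note: HEK293 cells carrying a splicing-competent luciferase reporter gene; test concentration not given here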
[5] = molecular target: Fibroblast growth factor 10 (Homo sapiens) (UniProt O15520); experiment: FGF10 binders on small-molecule microarrays, primary screen, biochemical, small-molecule microarray, 635 nm fluorescence (AID 1102); conditions: FGF10 binding, fluorescence 635 nm, higher = more signal
Fibroblast growth factor 10 (Homo sapiens), sequence (O15520 whole entry, looked up): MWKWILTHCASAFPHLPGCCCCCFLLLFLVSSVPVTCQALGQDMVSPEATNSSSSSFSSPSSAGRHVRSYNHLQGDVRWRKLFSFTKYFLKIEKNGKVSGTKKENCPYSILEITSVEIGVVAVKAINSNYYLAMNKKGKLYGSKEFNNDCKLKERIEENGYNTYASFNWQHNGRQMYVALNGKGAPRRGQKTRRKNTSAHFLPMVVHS

[6] = test system: glycogen synthase kinase-3 (GSK3A per assay name; protocol says GSK3B); experiment: GSK3 binders on small-molecule microarrays, primary screen, biochemical, small-molecule microarray, 635 nm fluorescence, GSK3A (AID 1103); conditions: small-molecule microarray binding, fluorescence 635 nm; higher = more signal; note: the record names both GSK3A and GSK3B
[7] = molecular target: Epidermal growth factor receptor (Homo sapiens) (UniProt P00533); experiment: EGFR binders on small-molecule microarrays, primary screen, biochemical, small-molecule microarray, 635 nm fluorescence (AID 1104); conditions: EGFR binding, higher = more signal;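 note: score merges 667 nm emission intensity with spot signal to noise over triplicate slides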
Epidermal growth factor receptor (Homo sapiens), sequence (P00533 whole entry, looked up): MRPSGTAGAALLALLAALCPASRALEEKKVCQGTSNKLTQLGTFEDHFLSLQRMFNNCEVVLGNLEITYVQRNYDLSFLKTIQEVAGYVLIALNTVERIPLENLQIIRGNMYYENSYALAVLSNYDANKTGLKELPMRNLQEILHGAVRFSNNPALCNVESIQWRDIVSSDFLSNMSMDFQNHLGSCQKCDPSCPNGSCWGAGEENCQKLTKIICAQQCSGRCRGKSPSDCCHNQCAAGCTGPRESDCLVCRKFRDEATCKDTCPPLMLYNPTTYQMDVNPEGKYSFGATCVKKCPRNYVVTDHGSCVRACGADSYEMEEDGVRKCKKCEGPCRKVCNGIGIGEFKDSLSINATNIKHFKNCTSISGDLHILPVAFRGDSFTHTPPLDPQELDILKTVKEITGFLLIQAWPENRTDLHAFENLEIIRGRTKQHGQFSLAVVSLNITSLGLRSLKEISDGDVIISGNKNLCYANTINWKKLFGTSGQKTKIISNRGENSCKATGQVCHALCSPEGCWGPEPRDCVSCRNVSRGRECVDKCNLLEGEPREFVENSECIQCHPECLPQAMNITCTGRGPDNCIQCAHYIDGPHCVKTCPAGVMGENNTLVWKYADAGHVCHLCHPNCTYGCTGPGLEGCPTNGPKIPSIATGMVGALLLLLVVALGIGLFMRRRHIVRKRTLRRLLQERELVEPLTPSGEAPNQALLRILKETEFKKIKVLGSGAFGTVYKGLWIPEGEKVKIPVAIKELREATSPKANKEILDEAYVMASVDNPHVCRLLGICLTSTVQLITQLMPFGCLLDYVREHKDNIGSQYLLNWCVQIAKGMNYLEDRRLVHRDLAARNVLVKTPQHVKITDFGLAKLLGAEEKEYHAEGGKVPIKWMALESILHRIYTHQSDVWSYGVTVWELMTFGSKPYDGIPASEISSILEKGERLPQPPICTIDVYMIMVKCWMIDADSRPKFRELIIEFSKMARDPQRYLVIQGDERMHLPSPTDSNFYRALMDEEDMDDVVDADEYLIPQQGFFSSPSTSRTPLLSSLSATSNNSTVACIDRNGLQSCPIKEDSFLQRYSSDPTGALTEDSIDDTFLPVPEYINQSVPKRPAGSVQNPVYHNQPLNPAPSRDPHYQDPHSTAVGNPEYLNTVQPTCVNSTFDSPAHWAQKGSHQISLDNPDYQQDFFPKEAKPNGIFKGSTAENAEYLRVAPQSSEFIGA

[8] = molecular target: Follistatin-related protein 3 (Homo sapiens) (UniProt O95633); experiment: FSTL3 binders on small-molecule microarrays, primary screen, biochemical, small-molecule microarray, 635 nm fluorescence (AID 1105); conditions: FSTL3 binding, higher = more signal;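 note: score merges emission near 667 nm and signal to noise per printed spot across three slides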
Follistatin-related protein 3 (Homo sapiens), sequence (O95633 whole entry, looked up): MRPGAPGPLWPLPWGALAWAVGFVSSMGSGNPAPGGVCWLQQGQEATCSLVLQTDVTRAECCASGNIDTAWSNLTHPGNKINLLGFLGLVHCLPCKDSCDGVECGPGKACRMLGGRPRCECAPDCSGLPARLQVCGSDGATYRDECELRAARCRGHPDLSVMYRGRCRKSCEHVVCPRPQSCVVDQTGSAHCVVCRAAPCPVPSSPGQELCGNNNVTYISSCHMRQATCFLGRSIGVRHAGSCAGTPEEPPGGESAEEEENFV

[9] = molecular target: Dickkopf-related protein 1 (Homo sapiens) (UniProt O94907); experiment: DKK1 binders on small-molecule microarrays, primary screen, biochemical, small-molecule microarray, 635 nm fluorescence scan (AID 1106); conditions: DKK1 binding, higher = more signal;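 note: score merges emission near 667 nm with signal to noise over three replicate slides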
Dickkopf-related protein 1 (Homo sapiens), sequence (O94907 whole entry, looked up): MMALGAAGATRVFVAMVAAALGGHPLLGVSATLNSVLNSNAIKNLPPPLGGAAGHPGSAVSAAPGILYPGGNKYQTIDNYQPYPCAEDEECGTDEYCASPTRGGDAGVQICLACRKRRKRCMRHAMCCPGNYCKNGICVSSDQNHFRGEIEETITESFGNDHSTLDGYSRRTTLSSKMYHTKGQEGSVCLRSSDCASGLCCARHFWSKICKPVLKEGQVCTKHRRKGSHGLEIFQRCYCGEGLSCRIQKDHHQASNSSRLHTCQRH

[10] = test system: Inhibin beta A chain (activin A); experiment: INHBA (activin A) binders on microarrays, primary screen, biochemical, small-molecule microarray, 635 nm fluorescence scan (AID 1107); conditions: small-molecule microarray binding, higher = more signal;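 note: mouse activin A protein probed at 4.33 µg/mL on printed slides; score merges bound-protein fluorescence near 667 nm with spot signal-to-noise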
[11] = test system: Human papillomavirus type 1a protein E7 (residues 44-93); experiment: HPV1a E7 fragment binders on microarrays, primary screen, biochemical, small-molecule microarray, residues 44-93, 635 nm fluorescence (AID 1108); conditions: small-molecule microarray binding, fluorescence 635 nm; higher = more signal;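 note: E7 fragment applied at 1 µg/mL in TBST for 1 h at 4 C; score combines spot fluorescence with its signal to noise ratio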
[12] = modulators of HCV replicon luciferase signal, primary screen, HCV replication inhibitor project, Huh7 cells, luciferase reporter (AID 1109); conditions: 48 h, higher = more signal;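 note: huh7 hepatoma cells harbouring a luciferase neomycin HCV replicon reporter; luciferase luminescence as measure of HCV replicon replication; test concentration not given here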
[13] = molecular target: Left-right determination factor 2 (Homo sapiens) (UniProt O00292); experiment: LEFTY2 binders on small-molecule microarrays, primary screen, biochemical, small-molecule microarray, 635 nm fluorescence scan (AID 1110); conditions: LEFTY2 binding, higher = more signal
Left-right determination factor 2 (Homo sapiens), sequence (O00292 whole entry, looked up): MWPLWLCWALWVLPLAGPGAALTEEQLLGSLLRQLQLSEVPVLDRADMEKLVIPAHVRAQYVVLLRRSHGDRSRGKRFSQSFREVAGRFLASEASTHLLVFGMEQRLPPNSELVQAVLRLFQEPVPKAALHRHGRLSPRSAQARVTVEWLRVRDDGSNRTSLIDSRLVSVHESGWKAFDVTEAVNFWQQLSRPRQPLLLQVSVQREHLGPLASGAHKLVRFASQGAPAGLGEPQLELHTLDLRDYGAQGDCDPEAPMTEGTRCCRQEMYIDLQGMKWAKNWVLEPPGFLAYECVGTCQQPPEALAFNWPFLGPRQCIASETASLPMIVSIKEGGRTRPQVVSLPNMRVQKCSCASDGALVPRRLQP

[14] = molecular target: Calmodulin-1 (Homo sapiens) (UniProt P0DP23); experiment: CALM1 binders on microarrays, EGTA buffer, profiling panel, biochemical, small-molecule microarray, Cy5-labelled CALM1 (AID 1111); conditions: Cy5-CALM1 binding fluorescence, higher = more signal;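 note: labelled calmodulin applied in Tris saline Tween buffer holding calcium plus EGTA and DTT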
[15] = molecular target: Calmodulin-1 (Homo sapiens) (UniProt P0DP23); experiment: calcium-bound CALM1 binders on microarrays, profiling panel, artefact control for SMM control-protein annotation, biochemical, small-molecule microarray, Cy5-labelled CALM1, plus calcium (AID 1112); conditions: Cy5-CALM1 binding fluorescence, higher = more signal;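 note: score merges spot fluorescence with signal to noise from triplicate slides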
[16] = small-molecule microarray binders of probe aWnt5a, primary screen, biochemical, biotinylated probe, 635/667 nm fluorescence (AID 1113); conditions: higher = more signal;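 note: score merges 667 nm fluorescence intensity with signal-to-noise per printed feature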
[17] = small-molecule microarray binders of probe aShh, primary screen, biochemical, biotinylated probe, 635/667 nm fluorescence (AID 1114); conditions: higher = more signal;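 note: probe is biotin-labelled aShh protein from a stem cell growth factor screen; measures binding of labelled protein to compounds printed on the slide; score merges feature fluorescence at 667 nm with signal-to-noise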
[18] = small-molecule microarray binders of probe aNog, primary screen, biochemical, biotinylated probe, 635/667 nm fluorescence (AID 1115); conditions: higher = more signal;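 note: probe is biotinylated aNog protein used at 0.15 µg/mL for 1 h at 4 C; z-score combines 667 nm fluorescence of each spot with its signal to noise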
[19] = molecular target: Torsin-1A-interacting protein 1 (Homo sapiens) (UniProt Q5JTV8); experiment: LAP1 binders from COS7 cell lysate, primary screen, small-molecule microarray, 635/667 nm fluorescence (AID 1116); conditions: COS7-hLAP1 lysate binding, 635 nm fluorescence, higher = more signal
Torsin-1A-interacting protein 1 (Homo sapiens), sequence (Q5JTV8 whole entry, looked up): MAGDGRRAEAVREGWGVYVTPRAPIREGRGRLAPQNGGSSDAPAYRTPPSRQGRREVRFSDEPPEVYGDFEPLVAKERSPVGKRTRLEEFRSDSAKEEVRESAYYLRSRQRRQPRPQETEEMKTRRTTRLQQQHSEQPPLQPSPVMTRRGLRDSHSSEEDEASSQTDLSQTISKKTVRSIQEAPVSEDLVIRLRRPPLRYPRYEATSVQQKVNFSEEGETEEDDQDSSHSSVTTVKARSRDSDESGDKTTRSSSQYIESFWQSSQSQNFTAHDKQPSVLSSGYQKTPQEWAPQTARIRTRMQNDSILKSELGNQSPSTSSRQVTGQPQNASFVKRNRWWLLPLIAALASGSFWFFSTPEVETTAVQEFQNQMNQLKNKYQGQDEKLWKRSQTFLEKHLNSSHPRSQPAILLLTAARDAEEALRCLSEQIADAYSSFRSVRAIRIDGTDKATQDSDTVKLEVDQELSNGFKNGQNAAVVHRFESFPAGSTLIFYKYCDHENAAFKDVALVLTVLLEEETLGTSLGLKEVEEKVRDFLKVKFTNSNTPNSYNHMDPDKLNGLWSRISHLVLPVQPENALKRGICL

[20] = molecular target: Alpha-bungarotoxin (Bungarus multicinctus) (UniProt P60615); experiment: alpha-bungarotoxin binders on microarray, profiling panel, artefact control for SMM control protein annotation, biochemical, small-molecule microarray, Alexa647 label, 635/667 nm fluorescence (AID 1117); conditions: alpha-BTX-A647 binding fluorescence, higher = more signal
Alpha-bungarotoxin (Bungarus multicinctus), sequence (P60615 whole entry, looked up): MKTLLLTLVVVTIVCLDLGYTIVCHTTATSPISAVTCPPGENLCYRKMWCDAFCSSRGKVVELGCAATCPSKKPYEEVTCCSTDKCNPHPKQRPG

| SMILES | composite z-score [1] | composite z-score [2] | composite z-score [3] | z-score [4] | composite z-score [5] | composite z-score [6] | composite z-score [7] | composite z-score [8] | composite z-score [9] | composite z-score [10] | composite z-score [11] | z-score [12] | composite z-score [13] | composite z-score [14] | composite z-score [15] | composite z-score [16] | composite z-score [17] | composite z-score [18] | composite z-score [19] | composite z-score [20] |
| --- | --- | --- | --- | --- | --- | --- | --- | --- | --- | --- | --- | --- | --- | --- | --- | --- | --- | --- | --- | --- |
| COc1ccc([Si](C)(C)[C@H]2[C@H](CC(=O)N3Cc4ccccc4C[C@H]3CO)O[C@@]3(C(=O)N(Cc4cccc(N5CCOC5=O)c4)c4ccccc43)[C@@H]2C)cc1 | 1.1 | -0.158 | 0.0765 | -1.07 (inactive) | 0.701 | 0.461 | 1.13 | 1.24 | 1 | 0.923 | 0.294 | -3.42 | 0.91 | -0.792 | -1.13 | -0.0731 | -0.17 | 0.232 | 0.473 | 0.894 |
| O=C1O[C@@H](c2ccccc2)[C@@H](c2ccccc2)N2[C@@H](c3ccc(O)cc3)[C@]3(C(=O)Nc4ccc(C#CC5(O)CCCCCC5)cc43)[C@@H](C(=O)Nc3nc4ccccc4s3)[C@H]12 | 0.864 | 0.051 | 0.546 | 0.179 (inactive) | 0.869 | 1.34 | 0.736 | 1.39 | 0.892 | 0.644 | -0.423 | -0.56 | 0.494 | 0.395 | 0.253 | 0.245 | -0.35 | 1.15 | 1.18 | 1.91 |
| CCCNC(=O)[C@@]1(Sc2ccc(C)cc2)CC(=O)N(Cc2ccccc2Cl)[C@@H]1c1ccc(CO)cc1 | 0.237 | 0.866 | 0.956 | -2.31 (inactive) | 0.719 | 1.28 | 0.566 | 1.06 | 1.22 | 1.42 | 0.658 | -2.42 | 0.546 | 0.857 | 1.03 | -0.0478 | 0.0407 | 0.0021 | 0.574 | 2.05 |
| CO[C@H]1COC(=O)[C@@H](Cc2ccccc2)NC(=O)[C@@H](C)COC(=O)CC=C[C@@H]1C | 0.318 | -0.63 | -1.46 | 0.105 (inactive) | 0.42 | -0.0524 | 0.954 | 0.439 | 0.913 | 1.31 | -0.661 | 0.413 | 0.831 | -2.36 | -2.14 | -0.133 | -0.124 | -0.234 | -0.0159 | -0.39 |
| COC(=O)Cn1c(C(=O)N2CCCC2)cc2c1C[C@H]1CN(C(=O)c3ccccc3)[C@@](Cc3ccccc3)(C(=O)OC)[C@@H]21 | 0.473 | 0.789 | 1.09 | 0.309 (inactive) | 0.0175 | -0.838 | -0.282 | 0.105 | -0.837 | 0.632 | 0.225 | -1.02 | -0.0875 | 0.79 | 0.589 | -0.006 | 0.0639 | -0.374 | 0.261 | 0.236 |
| CO[C@H]1COC(=O)[C@H](C)COC(=O)[C@H](Cc2ccccc2)NC(=O)CC=C[C@H]1C | 1.01 | -0.345 | -1.3 | -0.857 (inactive) | 0.245 | -0.232 | 0.843 | 1.31 | 1.68 | 1.26 | -0.943 | -0.56 | 1.09 | -1.37 | -1.74 | 0.266 | 0.223 | 0.653 | -0.0597 | -0.948 |
| COc1cccc([C@@H]2[C@@H](C)CC[C@H]3C(=O)N4[C@H](c5cccc(OC)c5)[C@@H](C)CC[C@H]4C(=O)N23)c1 | 0.168 | -0.271 | -0.521 | -1.59 (inactive) | 0.614 | 0.802 | 0.518 | 0.75 | 0.558 | -0.185 | 0.27 | 0.533 | 0.767 | -0.2 | -0.781 | -0.0853 | -0.2 | -0.0611 | 0.37 | 0.452 |
| O=[N+]([O-])c1ccc(C[n+]2ccc3ccc(O)cc3c2)o1 | 0.595 | 0.174 | -0.144 | -0.0287 (inactive) | 0.297 | 0.314 | 0.219 | 0.42 | 0.0242 | 0.618 | -0.0611 | -0.95 | -0.0338 | 1.01 | 0.287 | -0.0435 | 0.673 | -0.206 | -0.314 | 2.53 |
| C=CCOC(=O)[C@@H]1[C@H]2C(=O)O[C@H](c3ccccc3)[C@H](c3ccccc3)N2[C@H](c2ccc(OCCOC(=O)[C@H]3C[C@H]4C(=O)N[C@@H](CCCCNC(C)=O)C(=O)N4[C@H]3c3ccc(O)cc3)cc2)[C@@]12C(=O)Nc1ccc(I)cc12 | 1.3 | -0.173 | -0.119 | 0.711 (inactive) | 1.03 | 1.28 | 0.603 | 1.19 | 0.394 | 0.565 | 1.39 | -1.66 | 0.576 | 0.419 | 0.232 | -0.104 | -0.232 | -0.0496 | 0.818 | 1.07 |
| C=CC[C@]1(C(=O)O)N=C(c2ccc(OCCCO)cc2)O[C@H]1c1ccccc1 | 1.43 | 0.518 | 0.838 | -0.893 (inactive) | -0.0023 | -0.517 | -1.13 | -1.02 | -0.968 | 0.654 | -0.726 | -0.138 | -0.764 | 1.21 | 0.994 | -0.124 | 0.216 | 0.448 | 0.498 | 0.378 |
| CCCCO[C@H]1C[C@H]2C(Br)=C[C@@]1(CO)C(=O)[C@]21CO1 | -0.145 | -0.482 | -1.04 | -1.53 (inactive) | 0.136 | -0.243 | 0.156 | 0.184 | 0.308 | 0.363 | -0.122 | -1.46 | 0.456 | -0.795 | -1.33 | -0.146 | -0.123 | -0.278 | -0.242 | -0.755 |
